The subject of one experiment is Staphylococcus aureus. The experiment is described as follows: Antibacterial activity against Staphylococcus aureus MRSA ATCC 43300 (CO-ADD:GP_020); MIC in CAMBH media using NBS plates, by Resazurin F(560/590). The class given is functional. The settings on record: Concentration 20 uM, ASSAY_TEST Inhibition of Bacterial Growth, detection method Resazurin, Fluorescence (ex560/em590), MEDIA CAMHB, plate type 384well, CORNING #3640, time 18 hr.

In the next experiment the test system is Acinetobacter baumannii. The experiment is described as follows: Antibacterial activity against Acinetobacter baumannii ATCC 19606 (CO-ADD:GN_034); MIC in CAMBH media using NBS plates, by Resazurin F(560/590). It counts as functional. The following applies: Concentration 20 uM, ASSAY_TEST Inhibition of Bacterial Growth, detection method Resazurin, Fluorescence (ex560/em590), MEDIA CAMHB, plate type 384well, CORNING #3640, time 18 hr.

A further experiment has as its system Escherichia coli. The experiment is described as follows: Antibacterial activity against Escherichia coli ATCC 25922 (CO-ADD:GN_001); MIC in CAMBH media using NBS plates, by Resazurin F(560/590). The class given is functional. The following applies: Concentration 20 uM, ASSAY_TEST Inhibition of Bacterial Growth, detection method Resazurin, Fluorescence (ex560/em590), MEDIA CAMHB, plate type 384well, CORNING #3640, time 18 hr. (In general: The colour change of resazurin is a common sign of viable cells or microbes.)

For a further experiment, the system named is Klebsiella pneumoniae. The following applies: Concentration 20 uM; ASSAY_TEST Inhibition of Bacterial Growth; detection method Absorption (OD600); MEDIA CAMHB; plate type 384well; NBS; CORNING #3640; time 18 hr.
Another experiment deals with Candida albicans. The settings on record: 20 µM.
In another experiment the test system is Cryptococcus neoformans. The settings on record: Concentration 20 uM; ASSAY_TEST Inhibition of Fungal Growth; detection method Resazurin; Absorption (OD600-OD570); plate type 384well; NBS; CORNING #3640.

For part of these data: Entries with a potency or affinity are not part of this list.

What is called Inhibition is the drop in the measured response relative to a control, in per cent. Consider `CCCCC(=O)N1CCCC(C)C1` (stereo not given), for which the Inhibition is 12.48% in the experiment with Staphylococcus aureus; -11.97% in the experiment with Acinetobacter baumannii; 4.56% in the experiment with Escherichia coli; -3.93% in the experiment with Klebsiella pneumoniae; 4.76% in the experiment on Candida albicans; -4.37% in the experiment on Cryptococcus neoformans.

For `S=C(Sc1ccc(Cl)cc1)Sc1ccc(Cl)cc1`, the Inhibition with Staphylococcus aureus is -6.64%; in the experiment with Acinetobacter baumannii it was 10.03%; with Escherichia coli, 10.65%; in the experiment on Klebsiella pneumoniae, 7.47%; with Candida albicans, 2.15%; in the experiment with Cryptococcus neoformans, -8.72%.

In the case of `CN(C)S(=O)(=O)c1ccc(N)c([N+](=O)[O-])c1`, the Inhibition in the experiment with Staphylococcus aureus is -6.85%; in the experiment with Acinetobacter baumannii, 12.87%; in the experiment with Escherichia coli, 8.14%; in the experiment with Klebsiella pneumoniae, 9.42%; with Candida albicans, 1.38%; with Cryptococcus neoformans, -8.3%.

For the compound `Clc1nc(Cl)nc(-c2cn(-c3ccccc3)c3ccccc23)n1`, the Inhibition was 19.15% with Staphylococcus aureus; 12.32% with Acinetobacter baumannii; 3.43% with Escherichia coli; 3.41% with Klebsiella pneumoniae; -0.1% in the experiment with Candida albicans; 5.66% in the experiment on Cryptococcus neoformans.

As to `Nc1ccccc1Sc1cc(Cl)nnc1Cl`, the Inhibition is 10.59% in the experiment with Staphylococcus aureus; -10.6% in the experiment on Acinetobacter baumannii; 6.4% in the experiment on Escherichia coli; 13.76% in the experiment on Klebsiella pneumoniae; 6.84% in the experiment on Candida albicans; -6.72% in the experiment with Cryptococcus neoformans.

`CO/N=C1/C=C(C)C(=O)C(C)=C1C`: the Inhibition in the experiment on Staphylococcus aureus is 4.57%; with Acinetobacter baumannii, -1.27%; in the experiment with Escherichia coli, 14.83%; in the experiment with Klebsiella pneumoniae, 1.18%; in the experiment with Candida albicans, -2%; in the experiment on Cryptococcus neoformans, -4.8%.

Turning to `Oc1ccc(Nc2ccnc3cc(Cl)ccc23)cc1`, the Inhibition in the experiment with Staphylococcus aureus is -0.21%; in the experiment with Acinetobacter baumannii it was 16.04%; with Escherichia coli, -4.01%; in the experiment on Klebsiella pneumoniae, 17.31%; in the experiment on Candida albicans, 0.86%; with Cryptococcus neoformans, -3.23%.

Turning to `CN1CCN(C(=O)Nc2ccc([N+](=O)[O-])cc2)CC1`, the Inhibition with Staphylococcus aureus was 7.33%; with Acinetobacter baumannii it was 6.21%; in the experiment with Escherichia coli it was 0.54%; in the experiment with Klebsiella pneumoniae, 6.75%; with Candida albicans it was 1.28%; in the experiment on Cryptococcus neoformans it was -7.02%.

Turning to `O=C(Nc1ccc2ncccc2c1)Nc1ccc2ncccc2c1`, the Inhibition with Staphylococcus aureus was 9.01%; in the experiment on Acinetobacter baumannii, -26.89%; with Escherichia coli it was 13.25%; in the experiment with Klebsiella pneumoniae, 9.25%; in the experiment with Candida albicans, 0.58%; in the experiment on Cryptococcus neoformans, -19.53%.

Consider `CCc1nc(N)nc(N)c1-c1ccc(N(C)Cc2ccccc2)c([N+](=O)[O-])c1`, for which the Inhibition was -14.23% with Staphylococcus aureus; -5.52% with Acinetobacter baumannii; 6.75% in the experiment with Escherichia coli; 5.93% in the experiment with Klebsiella pneumoniae; 0.08% with Candida albicans; -8.19% in the experiment on Cryptococcus neoformans.

For `Cn1ncc2c(Nc3ccc([N+](=O)[O-])cc3)nc(Cl)nc21`, the Inhibition was -16.06% in the experiment on Staphylococcus aureus; 3.27% in the experiment on Acinetobacter baumannii; -14.4% in the experiment with Escherichia coli; -8.72% with Klebsiella pneumoniae; -1.97% with Candida albicans; -3.09% with Cryptococcus neoformans.

For `CSC(=N)NS(=O)(=O)c1ccc(NC(C)=O)cc1`, the Inhibition is 1.24% with Staphylococcus aureus; -21.01% in the experiment on Acinetobacter baumannii; 12.78% in the experiment with Escherichia coli; 3.27% in the experiment on Klebsiella pneumoniae; 0.03% with Candida albicans; -9.44% in the experiment on Cryptococcus neoformans.

`NC(CSC1(c2cccc3ccccc23)c2ccccc2-c2ccccc21)C(=O)O` (stereo not given): the Inhibition was 9.31% in the experiment on Staphylococcus aureus; -6.6% with Acinetobacter baumannii; 9.55% in the experiment with Escherichia coli; 13.19% with Klebsiella pneumoniae; 7.56% with Candida albicans; -2.74% in the experiment on Cryptococcus neoformans.

Regarding `O=C1Cc2cccc(O)c(=O)c2C(=O)O1`, the Inhibition with Staphylococcus aureus was 18.22%; in the experiment on Acinetobacter baumannii it was 9.21%; with Escherichia coli it was 9.09%; in the experiment with Klebsiella pneumoniae, 8.59%; in the experiment on Candida albicans, 1.02%; in the experiment with Cryptococcus neoformans, -4.33%.

Regarding `O=C(Nc1cccc(Cl)c1)Nc1nccs1`, the Inhibition was 1.33% in the experiment on Staphylococcus aureus; -6.03% with Acinetobacter baumannii; 8.66% in the experiment with Escherichia coli; 7.36% with Klebsiella pneumoniae; 3.47% in the experiment with Candida albicans; -22.98% with Cryptococcus neoformans.

Take `c1ccc(-c2nnc3nc(N4CCCCC4)nc(N4CCCCC4)n23)cc1`: the Inhibition in the experiment with Staphylococcus aureus is -3.53%; in the experiment on Acinetobacter baumannii, -1.96%; in the experiment with Escherichia coli, 14.28%; in the experiment with Klebsiella pneumoniae, 1.6%; with Candida albicans, 1.09%; with Cryptococcus neoformans, -15.11%.

`NC(=O)NC1NC(=O)NC1=O` (stereo not given) [ALLANTOIN]: the Inhibition with Staphylococcus aureus was 12.16%; with Acinetobacter baumannii, -7.41%; in the experiment with Escherichia coli, 9.38%; in the experiment with Klebsiella pneumoniae, 18.45%; with Candida albicans, 2.26%; with Cryptococcus neoformans it was -7.8%.

For `NCC(=O)Nc1ccc(Cl)cc1C(=O)c1ccc[nH]1`, the Inhibition in the experiment on Staphylococcus aureus was -7.1%; in the experiment on Acinetobacter baumannii, -14.48%; in the experiment with Escherichia coli it was 6.3%; in the experiment on Klebsiella pneumoniae, 6.27%; with Candida albicans, 1.44%; in the experiment with Cryptococcus neoformans it was -13.13%.

Turning to `Cc1ccn(C)c(=N)c1`, the Inhibition is 5.26% in the experiment with Staphylococcus aureus; -6.78% with Acinetobacter baumannii; 8.42% in the experiment on Escherichia coli; 11.41% in the experiment with Klebsiella pneumoniae; 2.59% in the experiment with Candida albicans; -0.88% with Cryptococcus neoformans.

In the case of `CC(NC(=O)c1ccc(Cl)c(Cl)c1)c1ccc(-c2ccccc2)cc1` (stereo not given), the Inhibition was 12.08% in the experiment with Staphylococcus aureus; 7.23% with Acinetobacter baumannii; 12.06% in the experiment on Escherichia coli; 14.03% in the experiment on Klebsiella pneumoniae; -5.14% in the experiment with Candida albicans; -10.74% in the experiment with Cryptococcus neoformans.

These data come from ChEMBL document CHEMBL4296182, “CO-ADD screening of NIH NCI Diversity Set V”.
